Results on ten molecules are retold here after PubChem BioAssay (NCATS).

A number with no mark means an inactive call. Records with an inconclusive call do not appear. This is one part of the list. The source made the active and inactive calls. Unless noted, calls come from the whole dose curve; as a rule, active = well fitted curve in the direction sought with a large enough effect; inconclusive = small, poorly fitted or top-dose-only effect, or another doubt; inactive = no such curve, though single readings can be large; an effect the other way counts as inactive or inconclusive. Some results are limits rather than exact numbers.

The target of assay [1] is Rap guanine nucleotide exchange factor 3 (Homo sapiens) (UniProt O95398). The assay can be described thus: Confirmatory qHTS for antagonist of cAMP-regulated guanine nucleotide exchange factor 3 (EPAC1) (AID 1645880).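 For activity, negative = inhibition: plate controls were DMSO only for no effect and full effect of the ATA control for full effect.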 Note: nearly all actives have a fitted effect of over 55% in size. Note: potency is the fitted concentration of half-maximal effect. To be noted: EPAC1 Rap1B-BODIPY-GDP exchange, fluorescence; activity, negative = inhibition: at 115 µM (top of the series). The essentials:
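Nucleotide exchange uses 100 nM EPAC1, 250 nM RAP1B-BODIPY-GDP and 50 uM GDP, with compounds in a concentration-titration series. After 5 min at room temperature, fluorescence (480 nm ex/540 nm em) is read every 5 min for 30 min. Data are normalized to control ATA and DMSO.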

The target is the same in assay [2]. The experiment in a line: Confirmatory qHTS for agonist of cAMP-regulated guanine nucleotide exchange factor 3 (EPAC1) (AID 1645881).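 Note: EPAC1 catalysed release of BODIPY-GDP from Rap1B seen as fluorescence loss; 100% = effect of cAMP agonist control; nearly all actives have a fitted effect of over 75% in size.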
The target of assay [3] is Rap guanine nucleotide exchange factor 4 (Homo sapiens) (UniProt Q8WZA2). The assay can be described thus: Confirmatory qHTS for agonist of cAMP-regulated guanine nucleotide exchange factor 4 (EPAC2) (AID 1645884).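 Note: nucleotide exchange releases bodipy-GDP from Rap1 and this lowers its fluorescence; % is set by controls: 0 for no effect and ±100 for the full control effect; nearly all actives have a fitted effect of over 65% in size.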
Chain of Rap guanine nucleotide exchange factor 4 (Homo sapiens) (Q8WZA2 whole entry, looked up): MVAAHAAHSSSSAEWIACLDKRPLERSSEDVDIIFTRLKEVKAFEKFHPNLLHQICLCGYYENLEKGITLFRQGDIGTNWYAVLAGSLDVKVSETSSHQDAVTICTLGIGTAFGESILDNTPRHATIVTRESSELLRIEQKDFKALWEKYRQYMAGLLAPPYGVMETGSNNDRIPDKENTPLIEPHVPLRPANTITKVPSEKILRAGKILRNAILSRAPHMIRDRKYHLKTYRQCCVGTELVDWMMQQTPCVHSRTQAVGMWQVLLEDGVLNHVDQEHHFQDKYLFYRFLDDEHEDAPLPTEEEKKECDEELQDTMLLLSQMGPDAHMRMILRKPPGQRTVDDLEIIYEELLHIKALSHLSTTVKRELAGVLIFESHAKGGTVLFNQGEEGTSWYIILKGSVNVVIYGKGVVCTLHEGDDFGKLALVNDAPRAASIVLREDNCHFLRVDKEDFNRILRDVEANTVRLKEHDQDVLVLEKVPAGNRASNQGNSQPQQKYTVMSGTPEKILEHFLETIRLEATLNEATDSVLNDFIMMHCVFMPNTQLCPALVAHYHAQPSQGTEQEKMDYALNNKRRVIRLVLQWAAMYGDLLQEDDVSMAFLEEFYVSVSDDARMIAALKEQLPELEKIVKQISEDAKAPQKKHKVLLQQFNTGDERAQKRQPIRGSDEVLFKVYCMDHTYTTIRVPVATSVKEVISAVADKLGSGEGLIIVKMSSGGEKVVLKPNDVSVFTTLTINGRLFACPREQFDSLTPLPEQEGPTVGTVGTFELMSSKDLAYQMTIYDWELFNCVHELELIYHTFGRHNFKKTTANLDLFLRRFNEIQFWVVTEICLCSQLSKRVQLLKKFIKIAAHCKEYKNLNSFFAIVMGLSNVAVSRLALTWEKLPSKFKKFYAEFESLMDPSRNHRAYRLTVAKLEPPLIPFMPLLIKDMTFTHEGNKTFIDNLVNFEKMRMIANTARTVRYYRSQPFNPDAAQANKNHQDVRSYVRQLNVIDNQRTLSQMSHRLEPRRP
The target is the same in assay [4]. The assay can be described thus: Confirmatory qHTS for antagonist of cAMP-regulated guanine nucleotide exchange factor 4 (EPAC2) (AID 1645885). Note: nearly all actives have a fitted effect of over 25% in size. Note: potency is the fitted concentration of half-maximal effect.
The target of assay [5] is Rap guanine nucleotide exchange factor 3 (Homo sapiens) (UniProt O95398). The experiment in a line: Counterscreen qHTS for antagonist of cAMP-regulated guanine nucleotide exchange factor 3 (EPAC1) (AID 1645888).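 Note: fluorescence loss as bound BODIPY-GDP is released from Rap1B; % of control where 0% means no effect.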 The procedure, abridged:
(§1)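 Rap1B–BODIPY-GDP (250 nM) with 50 uM GDP; compounds pin-transferred to 9.74 nM–152 uM final (activator) or from 7.32 nM upwards (inhibitor). Fluorescence Ex/Em 480/540 nm read at 5 and 30 min, then after adding cAMP or buffer, at room temperature.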

Assay [6] shares this target. The assay can be described thus: Counterscreen qHTS for agonist of cAMP-regulated guanine nucleotide exchange factor 3 (EPAC1) (AID 1645889). Note: % of control where 0% means no effect; nearly all actives have a fitted effect of over 40% in size. The procedure, abridged: as §1
Assay [7] is described as follows: AP1 Signaling Pathway (AID 357; active = well fitted curve in either direction with a large enough effect, not every such curve was filed as active;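 note: ME-180 reporter cells stimulated with EGF at its EC50 level; % is set by controls: 0 for no effect and ±100 for the full control effect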). To be noted: ME-180 AP-1-bla reporter, EGF-induced, beta-lactamase ratio, 5 h; at 7.69 µM (top of the series) unless noted. The essentials: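 A ratiometric CCF4 readout (405 nm excitation; 460 and 530 nm emission) quantified AP-1-driven beta-lactamase in ME-180 cells after 5 h with compound and EC50 EGF; AC50 values were derived for activators and inhibitors.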

Assay [8] can be described thus: NFAT Signaling Pathway (AID 444; active = well fitted curve in either direction with a large enough effect, not every such curve was filed as active;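 note: carbachol stimulus at about its EC50 of 1 µM final; % is set by controls: 0 for no effect and ±100 for the full control effect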). To be noted: Jurkat NFAT-bla M1, carbachol, beta-lactamase ratio, 5 h; at 7.69 µM (top of the series) unless noted. The procedure, abridged:
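Jurkat cells with NFAT-driven β-lactamase reporter and co-expressed M1 receptor, stimulated with carbachol (final 1 uM, ~EC50), compound titration, 5 h at 37 °C. CCF4 loaded 1 h at RT; 460/530 nm ratio gave %activity and AC50.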

Assay [9] is described as follows: Stat Signaling Pathway (AID 446; active = well fitted curve in either direction with a large enough effect, not every such curve was filed as active;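 note: ME-180 cervical cancer cells given 40 pM IL-6 alongside compound; SIE-controlled beta-lactamase reporter measured as 460/530 nm FRET emission ratio; % is set by controls: 0 for no effect and ±100 for the full control effect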). The procedure, abridged: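 ME-180 cells carrying a SIE-driven beta-lactamase reporter are stimulated with 40 pM IL-6 for 5 h at 37C in the presence of compound. The 460/530 nm FRET substrate ratio is read after 2.5 h at RT. Data are normalised to 300 pM IL-6 and to 125 nM JAK inhibitor controls.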
Assay [10] deals with Glucocorticoid receptor (Homo sapiens) (UniProt P04150). The experiment in a line: GR-GFP Redistribution (AID 450;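 active = compounds whose dose series gives a full or clear partial fitted curve of increased nuclear translocation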; note: potency is the fitted concentration of half-maximal effect). To be noted: U2OS GR-GFP nuclear translocation, laser cytometry, 2 h.
Chain of Glucocorticoid receptor (Homo sapiens) (P04150 whole entry, looked up, the tested form may be a part): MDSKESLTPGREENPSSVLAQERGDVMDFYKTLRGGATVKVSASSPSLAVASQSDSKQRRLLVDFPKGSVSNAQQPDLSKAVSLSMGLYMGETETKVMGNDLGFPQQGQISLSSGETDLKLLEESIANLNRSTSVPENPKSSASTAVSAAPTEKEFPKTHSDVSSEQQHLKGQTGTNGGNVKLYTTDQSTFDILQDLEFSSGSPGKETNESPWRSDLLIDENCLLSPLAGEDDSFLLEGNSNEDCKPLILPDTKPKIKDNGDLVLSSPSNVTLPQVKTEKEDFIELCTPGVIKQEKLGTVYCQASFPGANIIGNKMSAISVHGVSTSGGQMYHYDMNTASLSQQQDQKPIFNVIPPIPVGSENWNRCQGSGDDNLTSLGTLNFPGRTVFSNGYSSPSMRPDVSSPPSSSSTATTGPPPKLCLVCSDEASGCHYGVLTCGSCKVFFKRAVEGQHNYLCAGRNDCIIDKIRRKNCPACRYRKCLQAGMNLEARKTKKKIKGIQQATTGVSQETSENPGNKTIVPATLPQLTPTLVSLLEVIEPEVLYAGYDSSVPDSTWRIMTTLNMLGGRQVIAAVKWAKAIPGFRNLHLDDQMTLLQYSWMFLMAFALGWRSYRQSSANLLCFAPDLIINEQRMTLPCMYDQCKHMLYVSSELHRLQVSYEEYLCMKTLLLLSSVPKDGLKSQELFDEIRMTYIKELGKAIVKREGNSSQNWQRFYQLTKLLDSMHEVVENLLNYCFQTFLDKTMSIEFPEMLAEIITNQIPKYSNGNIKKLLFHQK
Assay [11] can be described thus: qHTS for Inhibitors of Plasmodium falciparum (DD2) proliferation (AID 504314).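 Note: parasite DNA measured by SYBR Green fluorescence after red cell lysis; plate controls were DMSO vehicle for no effect and artemisinin wells for full effect.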 The procedure, abridged:
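Erythrocytes infected with P. falciparum Dd2 (0.3% parasitemia, 2.5% hematocrit) exposed to compound 72 h at 37C, 5% CO2. Parasite DNA quantified by SYBR Green fluorescence after saponin/Triton lysis overnight; normalized to 0.29 uM artemisinin and DMSO.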

A short description of assay [12]: qHTS for Inhibitors of Plasmodium falciparum (GB4) proliferation (AID 504315).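 Note: 0% = DMSO vehicle and -100% = 0.29 µM artemisinin control; nearly all actives have a fitted effect of over 50% in size.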 The procedure, abridged:
(§2)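 Erythrocytes infected with P. falciparum line (0.3% parasitemia, 2.5% hematocrit final) incubated with compounds 72 h at 37 °C, 5% CO2; SYBR Green lysis buffer added, fluorescence read next day. Normalized to 0.29 uM artemisinin and DMSO.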

Assay [13] is described as follows: qHTS for Inhibitors of Plasmodium falciparum (7G8) proliferation (AID 504316).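 Note: 0% = DMSO vehicle and -100% = 0.29 µM artemisinin full kill; nearly all actives have a fitted effect of over 65% in size.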 The essentials: as §2
Assay [14] can be described thus: qHTS for Inhibitors of Plasmodium falciparum (CP250) proliferation (AID 504320).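 Note: plate controls were DMSO vehicle for no effect and 0.29 µM artemisinin control for full effect.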 The essentials:
as §2

The nature of assay [15]: qHTS for Inhibitors of the vitamin D receptor (VDR): Hit Validation using a Texas Red Assay (AID 602201). Note: potency is the fitted concentration of half-maximal effect. The essentials:
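Fluorescence polarization with 1.5 uM VDR-LBD, LG19078 and 7 nM Texas Red (final). After 2 hours at ambient temperature, read at Ex 595 nm/Em 615 nm.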

Assay [16] concerns the target Glucocorticoid receptor (Homo sapiens) (UniProt P04150). The assay can be described thus: GR-EFC Redistribution (AID 451; calls by dose curve; note: potency is the fitted concentration of half-maximal effect). The settings on record: CHO-K1 GR-EFC translocation, beta-gal luminescence, 2 h. The procedure, abridged:
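CHO-K1 cells expressing nuclear EA and GR-ED fragments of b-gal; compounds titrated up to 46 uM final, 2 h at 37 C. GR nuclear translocation read as complemented b-gal luminescence after 1 h RT detection.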

The target of assay [17] is Mitogen-activated protein kinase 10 (Mus musculus) (UniProt Q61831). The experiment in a line: JNK3 AlphaScreen Assay (AID 530; active = well fitted curve in either direction with a large enough effect, not every such curve was filed as active;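 note: kinase came from lysate of stimulated human HepG2 cells; signal reports phosphorylation of biotinylated GST-cJun 1-79 at Ser73 with 10 µM ATP; % is set by controls: 0 for no effect and ±100 for the full control effect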). The procedure, abridged: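 Pre-activated (IL-1β/TNFα) JNK3 in HepG2 lysates phosphorylates biotin-GST-cJun(1-79), 10 uM ATP; anti-phospho-cJun(Ser73) AlphaScreen read at room temperature, pH 7.6 Tris buffer. Compounds pre-incubated 15 min as titrations.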

The target of assay [18] is 3',5'-cyclic-AMP phosphodiesterase 4B (Homo sapiens) (UniProt Q07343). The assay can be described thus: qHTS Assay for Inhibitors of PDE-IV (AID 607; active = well fitted activation curve with a large enough effect in the main read-out, with a control signal flat, not every such curve was filed as active; note: % of control where 0% means no effect). The essentials:
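HEK293 ACTOne cells with CNG channel (1000/well), endogenous PDE4; membrane potential dye, compounds up to 22.9 uM final. Fluorescence Ex 535/Em 590; RO 20-1724 (100 uM final) as reference.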

In assay [19] the target is Tumor susceptibility gene 101 protein (Homo sapiens) (UniProt Q99816). The experiment in a line: qHTS Assay for Iinhibitors of HIV-1 Budding by Blocking the Interaction of PTAP/TSG101: Hit Validation (AID 651600). Note: potency is the fitted concentration of half-maximal effect; nearly all actives have a fitted effect of over 70% in size. The essentials: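 FITC-PTAP peptide (50 nM final) binding to Tsg101 binding domain (10 uM final) was measured by polarization after 20 min at r.t. with compounds, in 10 mM HEPES pH 7.5 buffer with 0.15 M NaCl and 0.01% Tween 20.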
Chain of Tumor susceptibility gene 101 protein (Homo sapiens) (Q99816 whole entry, looked up, the tested form may be a part): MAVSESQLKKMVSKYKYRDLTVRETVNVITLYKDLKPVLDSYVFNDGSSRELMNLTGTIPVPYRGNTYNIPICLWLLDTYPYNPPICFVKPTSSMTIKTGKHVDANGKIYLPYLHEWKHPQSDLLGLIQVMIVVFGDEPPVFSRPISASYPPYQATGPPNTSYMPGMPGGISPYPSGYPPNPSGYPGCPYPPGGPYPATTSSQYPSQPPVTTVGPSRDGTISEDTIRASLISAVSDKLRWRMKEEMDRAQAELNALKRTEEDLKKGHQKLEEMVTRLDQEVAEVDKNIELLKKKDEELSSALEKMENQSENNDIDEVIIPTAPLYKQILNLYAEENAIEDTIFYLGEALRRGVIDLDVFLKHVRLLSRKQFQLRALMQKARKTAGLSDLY

The nature of assay [20]: Counterscreen for APE1 Inhibitors: Fluorescent Dye Displacement Assay (AID 2564).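 Note: loss of thiazole orange fluorescence as the dye is displaced from duplex DNA; 0% = ThO with dsDNA and no compound and -100% = ThO without dsDNA.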 The procedure, abridged:
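Thiazole Orange (250 nM) bound to 50 nM TAMRA-labelled dsDNA with tetrahydrofuran abasic site; displacement by DNA-binding compounds lowers fluorescence. Buffer 50 mM Tris-HCl pH 7.5, 50 mM NaCl, 2 mM MgCl2, 0.01% Tween-20; endpoint read at 480/540 nm.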

Assay [21] addresses Endonuclease 4 (Escherichia coli (strain K12)) (UniProt P0A6C1). The assay can be described thus: Counterscreen for APE1 Inhibitors: qHTS Assay for Inhibitors of Endonuclease IV (AID 2565).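 Note: plate controls were uninhibited enzyme wells for no effect and no enzyme buffer wells for full effect.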 The essentials: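 E. coli EndoIV at 2 nM final, preincubated 15 min at room temperature with compound, then 50 nM TAMRA/BHQ-2 THF abasic-site duplex added. Buffer: 50 mM Tris-HCl pH 7.5, 50 mM NaCl, 2 mM MgCl2, 1 mM DTT, 0.01% Tween-20. Kinetic fluorescence increase, third minus first read.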

In assay [22] the target is DNA repair nuclease/redox regulator APEX1 (Homo sapiens) (UniProt P27695). The assay can be described thus: Confirmation qHTS Assay for Inhibitors of the Human Apurinic/apyrimidinic Endonuclease 1 (APE1) (AID 2572). Note: potency is the fitted concentration of half-maximal effect; nearly all actives have a fitted effect of over 30% in size. To be noted: purified APE1, fluorogenic abasic-site DNA cleavage. The essentials: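 Enzyme preincubated 15 min at room temperature with compound; reaction started with 50 nM final double-stranded THF abasic-site substrate (5'-TAMRA, 3'-BHQ-2). Fluorescence read kinetically (525/598 nm); third-minus-first read difference gives reaction progress.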
Chain of DNA repair nuclease/redox regulator APEX1 (Homo sapiens) (P27695 whole entry, looked up): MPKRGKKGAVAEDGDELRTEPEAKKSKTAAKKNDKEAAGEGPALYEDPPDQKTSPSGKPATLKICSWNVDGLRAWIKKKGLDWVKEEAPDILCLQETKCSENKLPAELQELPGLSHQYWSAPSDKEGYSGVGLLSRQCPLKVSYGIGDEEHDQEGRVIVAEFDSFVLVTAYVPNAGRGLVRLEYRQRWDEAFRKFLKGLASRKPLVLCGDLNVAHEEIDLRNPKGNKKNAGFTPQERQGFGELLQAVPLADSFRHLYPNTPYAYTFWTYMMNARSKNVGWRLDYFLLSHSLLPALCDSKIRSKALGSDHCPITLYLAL

Assay [23] shares this target. The experiment in a line: qHTS FP-Based Assay for Inhibitors of the Human Apurinic/apyrimidinic Endonuclease 1 (APE1) (AID 2573). Note: % is set by controls: 0 for no effect and ±100 for the full control effect. The source says:
The apurinic/apyrimidinic endonuclease APE1 is the primary mammalian enzyme responsible for the removal of abasic (or AP) sites in DNA and functions centrally in the base excision DNA repair (BER) pathway. […] Thus, targeting APE1 could improve the efficacy of current treatment paradigms by promoting selective sensitization or protection of diseased and normal cells, respectively.
In order to gain insight into the mode of action of confirmed APE1 inhibitors, we implemented a miniaturized fluorescence polarization assay designed to report on compounds which competitively displace ds-DNA substrate. The fluorescence polarization assay has been implemented in 384- and 1536-well format for binding of TAMRA-labeled double-stranded DNA probe not containing a quencher. The binding of protein to DNA is inhibited by ATA, a general inhibitor of APE1 activity.
See also related primary fluorogenic assay (AID 2517). […]
Three uL of enzyme were dispensed to 1536-well Greiner black solid bottom plates. […] The plates were immediately transferred into ViewLux High-throughput CCD imager (Perkin-Elmer) in order to measure the reaction progress in kinetic mode (three reads every 60 seconds) using 525 nm excitation and 598 nm emission fluorescence protocol. The fluorescence intensity difference between the third and the first time points was used to compute reaction progress.

Chain of Rap guanine nucleotide exchange factor 3 (Homo sapiens) (O95398 whole entry, looked up): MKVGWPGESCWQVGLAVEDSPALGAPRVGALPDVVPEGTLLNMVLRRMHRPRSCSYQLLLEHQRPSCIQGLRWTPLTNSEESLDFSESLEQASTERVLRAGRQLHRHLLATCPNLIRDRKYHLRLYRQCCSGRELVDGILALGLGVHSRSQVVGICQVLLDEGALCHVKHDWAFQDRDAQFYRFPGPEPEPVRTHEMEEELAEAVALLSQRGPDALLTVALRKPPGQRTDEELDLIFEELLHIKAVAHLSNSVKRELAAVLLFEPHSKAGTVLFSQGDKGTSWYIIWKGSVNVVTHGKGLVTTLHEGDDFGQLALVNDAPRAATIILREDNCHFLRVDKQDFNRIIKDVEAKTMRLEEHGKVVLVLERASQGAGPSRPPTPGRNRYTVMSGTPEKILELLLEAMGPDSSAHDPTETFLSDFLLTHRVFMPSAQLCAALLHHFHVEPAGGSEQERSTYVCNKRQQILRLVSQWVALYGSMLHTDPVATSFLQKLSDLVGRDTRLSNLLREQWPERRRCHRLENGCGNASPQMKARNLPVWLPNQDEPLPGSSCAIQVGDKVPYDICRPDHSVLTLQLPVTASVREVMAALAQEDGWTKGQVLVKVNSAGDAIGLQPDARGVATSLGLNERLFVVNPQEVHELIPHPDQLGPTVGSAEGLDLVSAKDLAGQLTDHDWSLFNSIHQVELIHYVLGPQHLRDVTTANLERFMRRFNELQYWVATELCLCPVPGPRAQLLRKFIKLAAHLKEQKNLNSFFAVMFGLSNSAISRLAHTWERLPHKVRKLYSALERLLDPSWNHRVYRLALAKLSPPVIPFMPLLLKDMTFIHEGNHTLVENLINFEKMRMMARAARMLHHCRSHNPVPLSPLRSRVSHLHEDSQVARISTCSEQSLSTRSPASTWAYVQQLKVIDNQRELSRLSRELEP
Chain of 3',5'-cyclic-AMP phosphodiesterase 4B (Homo sapiens) (Q07343 whole entry, looked up): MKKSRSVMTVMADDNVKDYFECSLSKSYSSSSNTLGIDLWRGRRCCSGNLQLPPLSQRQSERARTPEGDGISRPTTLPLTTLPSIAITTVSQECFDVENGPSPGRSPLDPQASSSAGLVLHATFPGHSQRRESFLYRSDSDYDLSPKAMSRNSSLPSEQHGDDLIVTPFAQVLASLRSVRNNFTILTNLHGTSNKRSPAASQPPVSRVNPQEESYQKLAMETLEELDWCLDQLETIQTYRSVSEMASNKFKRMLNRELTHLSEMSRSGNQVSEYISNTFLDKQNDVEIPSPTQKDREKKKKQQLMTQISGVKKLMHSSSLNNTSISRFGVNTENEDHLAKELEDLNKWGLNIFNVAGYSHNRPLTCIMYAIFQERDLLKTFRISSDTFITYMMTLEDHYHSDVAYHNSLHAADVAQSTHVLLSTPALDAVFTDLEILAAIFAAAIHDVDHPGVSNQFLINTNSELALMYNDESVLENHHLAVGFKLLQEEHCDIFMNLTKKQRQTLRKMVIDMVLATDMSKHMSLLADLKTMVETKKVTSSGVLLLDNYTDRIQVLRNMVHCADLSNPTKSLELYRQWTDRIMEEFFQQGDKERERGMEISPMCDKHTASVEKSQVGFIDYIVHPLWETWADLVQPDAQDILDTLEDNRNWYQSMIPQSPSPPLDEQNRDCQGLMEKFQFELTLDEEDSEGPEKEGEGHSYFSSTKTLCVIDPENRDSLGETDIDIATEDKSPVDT

In the case of `CC(OC(=O)CC1CCCCC1)C(=O)Nc1ccc(S(N)(=O)=O)cc1` (stereo not given), the Potency result in [1], in assay [2] and in assay [4] was “inactive” in each case. For the same molecule, the activation in [3] is 2.89% [at 17.1 µM, percent relative to cAMP agonist control]; in assay [6], 15.8% [at 30.8 µM]. Also, the activity change, negative = inhibition in assay [5] is -10.1% [at 30.8 µM].

With `Cc1ccc(SCc2nnc(N)s2)cc1`, the figures for the activity change, negative = inhibition in [7], in [8] and in assay [5] were 14.2% [at 17.2 µM], -2.66% [at 17.2 µM] and 3.94% [at 30.8 µM], respectively. In addition, in assay [9], the molecule was classed as inactive. Besides, in assay [10], the Potency is more than 20.6 µM. For the same molecule, the Potency result in assay [1], in assay [2] and in [4] was “inactive” throughout. For the same molecule, the activation is 8.48% [at 17.1 µM, percent relative to cAMP agonist control] in assay [3] and 7.74% [at 30.8 µM] in assay [6].

In the case of `COc1ccc(/C=N/Nc2ncnc3sc(C)c(C)c23)cc1`, the Potency result in [1], in assay [2], in [3], in assay [4], in [5] and in assay [6] was “inactive” in each case.

`COc1ccc2c(c1)O[C@H](c1ccc3c(c1)OCO3)[C@@H](O)C2=O`: the call in [11], in [12], in assay [13] and in [14] was inactive. The Potency result in assay [1], in assay [2] and in assay [4] was “inactive” each time. Besides, the activation in assay [3] is 6.45% [at 17.1 µM, percent relative to cAMP agonist control]; in [6], 17% [at 30.8 µM]. Besides, the activity change, negative = inhibition in assay [5] was -0.524% [at 30.8 µM].

For `c1cncc(-c2nc(NCCCN3CCOCC3)c3c4c(sc3n2)CCC4)c1`, the Potency entry in assay [1], in [2], in assay [3], in assay [4], in assay [5] and in assay [6] was “inactive” throughout.

With `Cc1ccc(/C(O)=C2/C(=O)C(=O)OC2c2ccc(Cl)cc2)cc1` (stereo not given), the Potency was 7.08 µM (active) in assay [15] and 39.8 µM (active) in assay [1]. Also, the Potency result in assay [2] and in assay [4] was “inactive” throughout. Also, the activation in assay [3] was 1.22% [at 17.1 µM, percent relative to cAMP agonist control]; in [6] it was 5.06% [at 30.8 µM]. The activity change, negative = inhibition in assay [5] was -12.7% [at 30.8 µM].

For `Cc1cccc(NC(=O)C2CCCN(S(=O)(=O)c3ccc4c(c3)oc(=O)n4C)C2)c1` (stereo not given), the Potency result in assay [1], in assay [2] and in assay [4] was “inactive” each time. Also, the activation in [3] is 3.99% [at 17.1 µM, percent relative to cAMP agonist control]; in assay [6], 7.38% [at 30.8 µM]. In assay [5], the activity change, negative = inhibition was -11.5% [at 30.8 µM].

As to `NS(=O)(=O)c1ccc(N=Nc2c[nH]c(=O)c(O)c2)cc1`, the activity change, negative = inhibition was 8.24% in assay [7], -22.1% in assay [8] and -17.1% [at 11.4 µM] in assay [17]. The Potency in [10] was more than 46 µM; in [16] it was more than 9.22 µM; in assay [19], 18.3 µM (active); in assay [1], 42.6 µM (active); in assay [4], 84.9 µM (active). Moreover, the Potency entry in assay [18], in [2], in [3], in assay [5] and in assay [6] was “inactive” in each case.

Regarding `COc1ccc(-c2ccc(C(=O)NCCN3CCOCC3)c3occc23)c(C)c1`, the Potency entry in [1], in assay [2], in assay [3], in [4], in assay [5] and in assay [6] was “inactive” throughout.

For `COc1c(O)cc2oc(-c3ccc(O)c(O)c3)cc(=O)c2c1O`, the molecule was classed as inactive in assay [20], in assay [21] and in assay [23]. The Potency in assay [22] is 6.31 µM (active); in assay [1] it was 10.7 µM (active). The Potency entry in [2], in [3], in assay [4], in [5] and in [6] was “inactive” in each case.
